# Measurements reported in ChEMBL document CHEMBL3988442, “University of Dundee, Small-Polar-MMV Screening Library” (2021).
# About 1,200 (3.2%) of roughly 38,000 compounds showed an effect of 50% or more. The median lay at about -58%. This excerpt belongs to a sample that is enriched for strong results.
# Tested on: Plasmodium falciparum
# Assay: Calibr Malaria Delayed Death Assay SOP
# Format: functional, organism-based
# Parameters: scale not given: in the data most compounds retested in dose-response had high values
# Conditions: concentration 4.99e-06 (unit not given; other assays of the set use mol/L)
row,SMILES,Percent Effect [%]
1,CC(=O)N1CCc2nc(-c3ccccc3)nc(NC(C)C)c2CC1,-31.72
2,O=C1CC2(CCN(CCCF)CC2)CN1Cc1cc(F)cc(F)c1,33.68
3,CCCc1nc(N2CCSCC2)c2c(n1)c(C)nn2CC,-63.17
4,CNc1cc(C)nc(N2C[C@H](C3CC3)[C@@H](N)C2)n1,87.7
5,CNC(=O)Cc1noc(Cc2cccc(Cl)c2)n1,-69.96
6,Cc1nccn1CC1CCCN(C(=O)Cc2ccsc2)C1 (configuration not stated),-60.26
7,CN(C)c1nccc(N2CCO[C@H]3CN(Cc4ccsc4)C[C@H]32)n1.O=C(O)C(F)(F)F,68.45
8,CCCS(=O)(=O)N1CCC2(CC1)CC(Nc1ncccn1)CO2 (configuration not stated),-70.84
9,Fc1ccc(CNC2CCN(CCc3ccncc3)CC2)cc1F,89.24
10,O=C(NCc1cccnc1N1CCc2ccccc2C1)c1cc(=O)[nH][nH]1,-96.6
11,O=C(CCNCc1cccc2c1OCCCO2)NC1CCCC1,12.04
12,c1cc(-c2cn3nccc3nc2C2CCCCC2)nc(N2CCCC2)n1,-1.044
13,COc1ccc(NC(=O)c2ccc(-n3ncc(C#N)c3N)cc2)cn1,80.07
14,O=C(CSc1nnc2n1N=CN(c1ccccc1)C2)c1ccccc1,-130.4
15,CCC(=O)N1CC[C@H]2[C@H](C[C@@H](CN3CCCC3)N2c2nccs2)C1.O=C(O)C(F)(F)F.O=C(O)C(F)(F)F,-82.37
16,COc1ccc(-n2ncc(C(C)NC3Cc4ccccc4C3)c2C)cc1 (configuration not stated),1.566
17,CC1c2ncc(CN3CCN(C)CC3)n2CCN1Cc1ccccn1.O=C(O)C(F)(F)F.O=C(O)C(F)(F)F.O=C(O)C(F)(F)F.O=C(O)C(F)(F)F (configuration not stated),-124
18,COc1ccc(C(C)NCc2scnc2C)cc1Cn1cccn1 (configuration not stated),-18.73
19,CCN(CC)C(=O)CSc1nc2c(cnn2CCO)c(=O)[nH]1,-60.63
20,Cc1nc(-c2ccco2)ccc1C(=O)NCCC(=O)N1CCCCC1,-60.18
21,CN(C)CC1(O)CCCN(C(=O)Cn2nc3ccccc3n2)CC1 (configuration not stated),-95.76
22,CN1CCO[C@@H]2CN(S(=O)(=O)c3cccnc3)C[C@@H]2C1.O=C(O)C(F)(F)F.O=C(O)C(F)(F)F,-85.76
23,CC(C)CCOc1ccc(C(C)NC(=O)CSCC(N)=O)cc1 (configuration not stated),-21.89
24,CCN(Cc1cccc2c1OCO2)C(=O)NC1CC1,-37.14
25,O=C(NCCOc1ccc(Cl)cn1)NCCc1ccccn1,-11.42
26,Cc1ccc(Cl)c(C)c1NC(=O)N1CCCN(Cc2ccccn2)CC1,-12.1
27,CN(C)C(C)(C)CNCc1cn(C)nc1-c1cccnc1.Cl,-6.426
